“And” between values parts separate entries of the source, which are not always exact repeats. Identical values can stand only once. Inconclusive results are not listed. Entries that show only a call come without a potency. The source made the active and inactive calls. Calls follow the shape of the dose curve; as a rule, active = well fitted inhibition curve with a large enough effect in the repeat runs; inconclusive = weak or mixed curves, or effect the other way; inactive = no such curve, though single readings can be large or run the other way.
Potency is read from the fitted curve at half-maximal effect.

For this experiment, the target named is Nuclear receptor ROR-gamma (Homo sapiens) (UniProt P51449). The experiment in a line: qHTS assay to identify small molecule antagonists of the retinoid-related orphan receptor gamma (ROR-gamma) signaling pathway (AID 1159521; also: nearly all actives have a fitted effect of over 50% in size; as to activity change, negative = inhibition: top concentration of the series differs between compounds). Conditions: Tet-on RORgamma CHO cells, RORE-luciferase, 16 h; series mostly up to 92.4 µM. An excerpt:
U.S. Tox21 Program National Center for Advancing Translational Sciences [NCATS] NIH Chemical Genomics Center [NCGC] U.S. Environmental Protection Agency [EPA] National Institutes of Environmental Health Sciences [NIEHS] National Toxicology Program [NTP] U.S. Food and Drug Administration [FDA] Tox21 Assay Overview: Nuclear steroid hormone receptors are involved in many biological processes including inflammatory responses, cell proliferation, and apoptosis. Environmental factors or compounds disrupting these nuclear receptor pathways and gene expression may promote susceptibility to immunotoxicants and autoimmune diseases. One important group of these expression factors are the retinoid-related orphan receptors. To assess compounds that may interfere with the retinoid-related orphan receptor gamma (ROR-gamma) transcription factor, a cell-based luciferase assay was used. The CHO cell-based assay utilizes a TET-inducible ROR expression factor and ROR response element-LUC reporter gene. Reporter gene activity was induced using Doxycycline Hyclate and measured after 16 hr incubation. Tet-on ROR gamma CHO cells were used to screen against the Tox21 10K compound library for ROR gamma antagonists by quantification of decreased reporter gene activity in terms of decreased luminescence.
Tox21 Assay Protocol Summary: Tet-on ROR gamma CHO cells were dispensed at 1,000 cells in 4 uL of culture medium per well into white wall/solid bottom 1536-well plates using a Multidrop Combi (Thermo Scientific, Waltham, MA) dispenser. Following incubation at 37 C and 5% CO2 for 4 hr, 23 nL of compounds dissolved in DMSO, positive controls or DMSO only were transferred by a Pintool station (Kalypsys, San Diego, CA) and after 2 hr incubation at 37 C, one ul of 1 uM (final concentration) of Doxycycline Hyclate was added to all the wells by using a Flying Reagent Dispenser (FRD) (Aurora Discovery, San Diego, CA). After 16 hr incubation at 37 C and 5% CO2, 5 uL of ONE-Glo reagent (Promega Corporation, Madison, WI) was added to each assay plate using FRD. After 30 min incubation at room temperature, luminescence was quantified on a ViewLux plate reader (Perkin Elmer, Waltham, MA).
On the technique in general: In qHTS, concentration-response curves come from the screen itself.
Consider `CC(C)NC[C@@H](O)COc1ccc(CC(N)=O)cc1`, for which the Potency result was “inactive”.
The same measure, in the same setting: then `C=CC(=O)Nc1cc2c(Nc3ccc(F)c(Cl)c3)ncnc2cc1OCCCN1CCOCC1`, with “inactive”; and `CCCCC(CC)COC(=O)CCCCC(=O)OCc1ccccc1` (stereo not given), with “inactive”; and `O=C(O)c1ccc2cc(C(=O)O)ccc2c1`, with “inactive”.
`O=C1c2ccccc2C(=O)N1SC1CCCCC1`: the Potency is 27.3 µM (active).
On the same count and under the same terms, then `C=Cc1ccccc1C=C`, with “inactive”; and `Nc1cc(Cl)c(O)c(Cl)c1`, with 68.6 µM (active).
On the same count and under the same terms, under `O[C@@H]([C@H](O)[C@H](O)CBr)[C@H](O)CBr` stands “inactive”.
Still for that read-out and setting: then `CCCCCCCCCCCCCC[N+](C)(C)C`, with 11.8 µM (active) and 24.3 µM (active) and 11.9 µM (active).
As to `Cc1ccc(C(=O)O)cc1`, the Potency result is “inactive”.
As to `Cc1cc(=O)oc2cc(O)cc(O)c12`, the Potency entry is “inactive”.
For the compound `CCC(COC(=O)CCS)(COC(=O)CCS)COC(=O)CCS`, the Potency result was “inactive”.
The same measure, in the same setting: then `CCCCNS(=O)(=O)c1ccc(C)cc1`, with “inactive”.
Same read-out and setting: under `CCCCCCCC` stands “inactive”.
For the compound `CC(C)Cn1cnc2c(N)nc3ccccc3c21`, the activity change, negative = inhibition is 5.43% [at 19 µM] (inactive).
With `O=C1CCCCCCCCCCCCCCCO1`, the Potency entry was “inactive”.
On the same count and under the same terms, under `COc1c(C)c2c(c(O)c1C/C=C(\C)CCC(=O)OCCN1CCOCC1)C(=O)OC2` stands 0.237 µM (active); under `CCOC(=O)Cn1cccc1-c1nc(-c2ccc(OC)cc2)c(-c2ccc(OC)cc2)s1`, “inactive”; under `CC1=Nc2ccccc2C1(C)C`, 17.2 µM (active).
In the case of `NC(=S)NC(N)=S`, the Potency entry is “inactive”.
On the same count and under the same terms, then `O=S(=O)(O)c1ccc(Nc2nc(Nc3ccc(/C=C/c4ccc(Nc5nc(Nc6ccc(S(=O)(=O)O)cc6)nc(N(CCO)CCO)n5)cc4S(=O)(=O)O)c(S(=O)(=O)O)c3)nc(N(CCO)CCO)n2)cc1`, with “inactive”; and `C#C[C@]1(OC(C)=O)CC[C@H]2[C@@H]3CCC4=C[C@@H](OC(C)=O)CC[C@@H]4[C@H]3CC[C@@]21C`, with 33.5 µM (active); and `CC1(C)[C@@H](O)CC[C@]2(C)[C@H]3C(=O)C=C4[C@@H]5C[C@@](C)(C(=O)O)CC[C@]5(C)CC[C@@]4(C)[C@]3(C)CC[C@@H]12`, with “inactive”.
Still for that read-out and setting: then `CCCCN(CCCC)CC(O)c1cc(Cl)cc2c1-c1ccc(Cl)cc1/C2=C/c1ccc(Cl)cc1` (stereo not given), with 29.8 µM (active).
For the compound `CCC(CC)C(C)CCOC(C)=O` (stereo not given), the Potency entry was “inactive”.
Same read-out and setting: then `CN1CCCCC1CCN1c2ccccc2Sc2ccc(S(C)=O)cc21` (stereo not given), with 29.8 µM (active); and `CNC(=O)c1ccccc1Sc1ccc2c(/C=C/c3ccccn3)n[nH]c2c1`, with “inactive”.
Same read-out and setting: under `CCCCCCCCCCC[C@@H](C[C@@H]1OC(=O)[C@H]1CCCCCC)OC(=O)[C@H](CC(C)C)NC=O` stands 16.8 µM (active).
On the same count and under the same terms, then `OC/C=C/CO`, with “inactive”.
Turning to `CCCNCCC`, the Potency result is “inactive”.
On the same count and under the same terms, under `O=C(O)[C@H](O)[C@@H](O)[C@H](O[C@@H]1O[C@H](CO)[C@H](O)[C@H](O)[C@H]1O)[C@H](O)CO` stands “inactive”; under `Cc1c(C)c2c(c(C)c1OC(=O)c1cccnc1)CC[C@@](C)(CCC[C@H](C)CCC[C@H](C)CCCC(C)C)O2`, “inactive”; under `Cc1cc(-c2ccc(N=Nc3cc(S(=O)(=O)O)c4ccccc4c3N)c(C)c2)ccc1N=Nc1cc(S(=O)(=O)O)c2ccccc2c1N`, 30.8 µM (active).
Still for that read-out and setting: then `CC(C)OC(=O)C(O)(CC(=O)O)CC(=O)O`, with “inactive”; and `COC(=O)Nc1nc2ccc(C(=O)c3ccccc3)cc2[nH]1`, with “inactive”.
The same measure, in the same setting: then `Cc1ccc(C(C)C)cc2c(C)ccc1-2`, with “inactive”; and `CCCCOC(=O)CC`, with “inactive”.
On to `COC(=O)c1ccccc1OC`, for which the Potency result is “inactive”.
Same read-out and setting: under `CC[N+](CC)(CC)CCOC(=O)C(C1CCCC1)C1CCCC1` stands “inactive”; under `Nc1ccc(C(=O)O)c(O)c1`, “inactive”.

The record behind these values is PubChem BioAssay (Tox21).
